Laboratory results as given in PubChem BioAssay AID651965 (National Center for Advancing Translational Sciences (NCATS), 2013).
Out of some 340,000 compounds screened, about 6,400 (1.9%) were called active. Roughly 4% stayed inconclusive and do not appear here. Shown is part of a subset that was picked to be rich in actives. Values without a mark were called inactive. Calls come from the whole dose curve; as a rule, active = well fitted falling curve with a large enough effect; inconclusive = small, poorly fitted or top-dose-only effect; inactive = no such curve, though single readings can be large or run the other way.

Target: ATP-dependent Clp protease proteolytic subunit (Bacillus subtilis (strain 168)) (UniProt P80244)
Experiment: qHTS Assay for Activators of ClpP; note: the source files actives as falling curves though it sought activators and does not explain the sign; nearly all actives have a fitted effect of over 65% in size
Conditions: purified B. subtilis ClpP, FRET peptide cleavage, 20 min; series mostly up to 57.5 µM; activity change, negative = active: at the top concentration
Outline: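 Purified B. subtilis ClpP, 10 microg/mL final in Tris/HCl pH8 with KCl, BSA, glycerol and Tween-20, cleaved an Abz/nitrotyrosine-quenched decapeptide. Fluorescence (ex 320, em 430) was read at 0 and 20 min at room temperature. Delta was normalized to 5.8 microM ADEP and DMSO/no-enzyme controls.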
Potency is the fitted concentration of half-maximal effect.

In order of rising “activity change, negative = active” value:
1. COc1ccc(CNC(=O)c2ccc3c(O)c(S(=O)(=O)c4ccccc4)c(=O)[nH]c3c2)cc1  -27%
2. CCOC(=O)N1CCC(NC(=O)CCc2cn(C)c3ccccc23)CC1  -26.7%
3. CCOC(=O)N1CCC(NC(=O)Cc2cn(C)c3ccccc23)CC1  -21%
4. NC(=O)Cc1ccc2c(c1)[nH]c1ccccc12  -19.7%
5. COc1ccc(-n2nnnc2CNC(=O)c2ccc3ccccc3c2)cc1  -16%
6. CCCc1nc2ccccc2c(=O)n1NC(=O)c1c(O)c2ccccc2[nH]c1=O  -15.9%
7. CC(=O)Nc1cc(-c2ccc(N3CCN(C)CC3)cc2)cn2c(-c3ccc(F)cc3)cnc12  -15%
8. COC(=O)c1ccc2nc(C3CCCCC3)c(Cc3cccc(F)c3)n2c1  -13.5%
9. C(=Nc1ccc(/C=C/c2ccnc3ccccc23)cc1)Nc1ccc(/C=C/c2ccnc3ccccc23)cc1  -6.68%
10. CCCCCCC1(C)NC(c2ccc3c(c2)OCO3)=CC(c2ccccc2O)N1 (stereo not given)  -6.14%
11. CN[C@H]1C[C@H]2c3cc(Oc4ccccc4C)ccc3CCN2C(=O)[C@H]1[C@H](C)O  -4.92%
12. O=C1NC[C@H](Cc2ccc(O)cc2)N(C[C@H]2CCCN2C[C@H](Cc2ccccc2)N2C[C@H](Cc3ccccc3)N(CCc3ccccc3)C(=O)C2=O)C1=O  -3.18%
13. CC(C)c1cccc(-c2csc(C(O)c3ccccc3)n2)c1 (stereo not given)  -2.46%
14. CCCS(=O)(=O)NC(=O)C1(C)CCCN(C(=O)c2cc(C)on2)C1 (stereo not given)  -2.31%
15. CC(=O)Oc1ccc(-c2nc3c(C)cccc3c(=O)o2)cc1  -2.1%
16. COC(=O)Cc1ccc(NC(=S)NCc2ccccc2)cc1  -1.76%
17. COc1cc(F)ccc1-c1cc(C(=O)NCC2CCCCC2)[nH]n1  -1.75%
18. Cc1nn(CC(=O)N2CCN(c3cccc(C(F)(F)F)c3)CC2)c(=O)c2cc3sccc3n12  -1.4%
19. OC[C@H]1O[C@@H](c2nc(-c3nc(-c4ccc(F)cc4)no3)cs2)[C@H](O)[C@@H](O)[C@H]1O  -1.14%
20. O=C(COC(=O)C1(c2ccc(F)cc2)CCCC1)N1CCNC1=O  -1.05%
21. COc1cccc(NC(=O)C2(C)CCN2C(=O)CCC2CCCC2)c1 (stereo not given)  -0.927%
22. CCC(C)N(c1ccc(/C=C/c2ccnc3ccccc23)cc1)C(C)CC (stereo not given)  -0.824%
23. COc1ccccc1CNC(=O)c1cc(-c2cc(Cl)ccc2C)n[nH]1  -0.552%
24. CC1=CC(C)(C)N(C(=O)CSc2nnc(-c3ccccc3)o2)c2ccc(C)cc21  -0.107%
25. Cc1nc(N=C(N)N)nc2c(C)cccc12  0.0945%
26. COc1ccc(S(=O)(=O)N2CCCCC2c2cc(C(=O)NCc3ccc(F)cc3)no2)cc1 (stereo not given)  0.0963%
27. Cc1ccc(C=O)cc1Cl  0.201%
28. CN(C)S(=O)(=O)c1cccc(NC(=O)COC(=O)C2(c3ccccc3F)CCCC2)c1  0.268%
29. Nc1ccc(/C=C/c2ccnc3ccccc23)c([N+](=O)[O-])c1  0.526%
30. OC(CBr)CN1CCCCC1 (stereo not given)  0.573%
31. O=C(CSc1ccccc1)Nc1cccc(S(=O)(=O)N2CCOCC2)c1  1%
32. CCCCOCCCNC(=O)C[C@@H]1C[C@@]2(C(=O)OC)CCCCC=C2N(CCC2=CCCCC2)C1=O  1.12%
33. CCOC(=O)N1CCN(C(c2ccnc3ccccc23)c2nnnn2-c2c(C)cccc2C)CC1 (stereo not given)  1.38%
34. COc1ccc(CSc2nnnn2-c2ccc(C(=O)O)cc2)cc1  1.38%
35. CC1(C(=O)NS(=O)(=O)c2cccc(OC(F)F)c2)CCN1C(=O)C1CC1 (stereo not given)  1.45%
36. Cc1occc1C(=O)Nc1cccc(S(=O)(=O)N2CCOCC2)c1  1.54%
37. COc1ccc2c(c1)C(C)=CC(C)(C)N2C(=O)CNCc1ccc2c(c1)OCO2  2.1%
38. O=C(Cc1ccccc1)NCc1ccc(F)cc1  3.53%
39. CCc1ccc2[nH]c(=O)c(Cc3ccccc3)c(O)c2c1  3.85%
40. CCN1CCN(C(=O)Cn2nc(C)n3c(cc4c(OC)cccc43)c2=O)CC1  3.98%

With `COc1ccc(-n2nnnc2-c2nc3ccccc3s2)cc1` the Potency was 28.2 µM (active).
With `COc1cccc2c1cc1c(=O)n(CC(=O)N3CCN(c4ccccc4)CC3)nc(C)n12` the Potency was 25.1 µM (active).
With `CCOC(=O)N1CCC(NC(=O)C(C)n2c3ccccc3c3cnn(C)c(=O)c32)CC1` (stereo not given) the Potency was 28.2 µM (active).
For `NS(=O)(=O)c1ccc(NC(=O)COC(=O)C2(c3ccc(F)cc3)CCCC2)cc1`, the Potency was 28.2 µM (active).
With `COc1ccc2c(c1)C(C)=CC(C)(C)N2C(=O)Nc1ccccc1` the Potency was 28.2 µM (active).
With `COc1nc(N=C(N)N)nc2c(C)cccc12` the Potency was 3.16 µM (active).
In the case of `O=C(Nc1cccc(S(=O)(=O)N2CCOCC2)c1)C12CC3CC(CC(C3)C1)C2`, the Potency is reported as 31.6 µM (active).
For `CCCOC(=O)Cc1c(O)c2ccccc2[nH]c1=O`, the Potency was 25.1 µM (active).
For `COC(=O)Cc1c(-c2[nH]c3ccccc3c2CC(=O)OC)[nH]c2ccccc12`, the Potency was 28.2 µM (active).
With `O=C(Cc1c(O)c2ccccc2[nH]c1=O)NCc1ccccc1` the Potency was 20 µM (active).
